Assay [1] is described as follows: reduced mouse 2C T cell binding to pMHC/ICAM-1 vesicles – MLPCN validation set, flow cytometry, LFA-1/ICAM-1 modulator project, pilot screen (AID 2523).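 As to vesicle binding response: mean PE anti-B7-1 fluorescence of CD8+ cells relative to row control; 100% = QL9-loaded vesicles with DMSO vehicle in the same plate row.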 Conditions: 2C mouse CD8+ T cells, at 7 µM, stronger effect = lower value; double positive events: measured here: CD8+/vesicle+ event percentage. Background: Flow cytometry measures light scatter and fluorescence of single cells or particles in a stream.

Assay [2] has as its target Integrin beta-1 (Homo sapiens) + Integrin alpha-4 (Homo sapiens) (UniProt P13612+P05556). The assay can be described thus: alpha4beta1 integrin LIBS antibody binding reduction – U937 cells, HUTS-21 mAb, flow cytometry, validation set, VLA-4 allosteric modulator project, pilot screen (AID 2674;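 active = inhibition above 50%, about 3 SD of the validation set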;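 also: antibody binding induced by the VLA-4 ligand LDV present at three times its Kd; 0% = LDV ligand with antibody and no compound and 100% = antibody without LDV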). Conditions: HUTS-21 LIBS mAb binding, at 6.7 µM, stronger effect = higher value, binding induced by LDV ligand.

Assay [3] is described as follows: calorie-restriction mimetic ROS inhibitors, yeast – validation compound set, pilot screen (AID 2706;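 active = superoxide response below 65% of plate, a cut near 3 SD across the whole screen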;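 also: yeast exposed to compound for one week at 30 degrees C before staining; 100% = mean of all compound wells on the same plate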). Conditions: S. cerevisiae aging, superoxide DHE fluorescence; at 10 µM, stronger effect = lower value.
The target in assay [4] is Beta-adrenergic receptor kinase 1 (Homo sapiens) (UniProt P25098). The assay can be described thus: GRK2 binders displacing RNA aptamer, biochemical, validation, human GRK2, bead flow cytometry (AID 488806;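 active = aptamer binding inhibition above 30%, about 3 SD of noise from non-fluorescent compounds; inactive = inhibition at or below 30%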). Conditions: bead-bound GRK2, FAM-aptamer displacement, at 10 µM, stronger effect = higher value.
Chain of Beta-adrenergic receptor kinase 1 (Homo sapiens) (P25098 whole entry, looked up): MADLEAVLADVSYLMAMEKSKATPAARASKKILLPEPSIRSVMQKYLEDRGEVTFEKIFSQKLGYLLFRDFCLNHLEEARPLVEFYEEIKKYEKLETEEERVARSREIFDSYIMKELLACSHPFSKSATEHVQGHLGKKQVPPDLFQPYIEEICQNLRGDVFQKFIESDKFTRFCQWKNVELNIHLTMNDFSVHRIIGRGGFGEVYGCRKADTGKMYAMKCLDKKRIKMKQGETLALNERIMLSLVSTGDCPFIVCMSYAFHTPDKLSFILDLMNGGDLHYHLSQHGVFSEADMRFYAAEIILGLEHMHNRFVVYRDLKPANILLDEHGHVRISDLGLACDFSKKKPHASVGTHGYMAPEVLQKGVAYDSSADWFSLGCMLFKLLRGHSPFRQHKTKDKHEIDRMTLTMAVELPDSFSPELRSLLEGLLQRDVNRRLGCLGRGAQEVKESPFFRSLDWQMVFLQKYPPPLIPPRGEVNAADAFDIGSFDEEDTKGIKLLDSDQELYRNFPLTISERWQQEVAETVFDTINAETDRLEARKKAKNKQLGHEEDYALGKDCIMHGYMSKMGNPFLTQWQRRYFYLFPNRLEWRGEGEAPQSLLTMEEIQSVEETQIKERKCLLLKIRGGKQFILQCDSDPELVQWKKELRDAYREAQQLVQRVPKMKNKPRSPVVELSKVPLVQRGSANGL
Assay [5] deals with Beta-2 adrenergic receptor (Homo sapiens) (UniProt P07550). The assay can be described thus: agonist-induced loss of surface beta2AR – cell-based, FAP fluorogen, flow cytometry, validation set, pilot screen (AID 504459;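 active = percent response above 42, roughly 3 SD of non-fluorescent test compounds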;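 also: agonist-driven loss of surface beta2AR via internalization measured by FAP dye flow cytometry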). Conditions: Am2.2-beta2AR cells, at 10 µM, stronger effect = higher value.
Chain of Beta-2 adrenergic receptor (Homo sapiens) (P07550 whole entry, looked up): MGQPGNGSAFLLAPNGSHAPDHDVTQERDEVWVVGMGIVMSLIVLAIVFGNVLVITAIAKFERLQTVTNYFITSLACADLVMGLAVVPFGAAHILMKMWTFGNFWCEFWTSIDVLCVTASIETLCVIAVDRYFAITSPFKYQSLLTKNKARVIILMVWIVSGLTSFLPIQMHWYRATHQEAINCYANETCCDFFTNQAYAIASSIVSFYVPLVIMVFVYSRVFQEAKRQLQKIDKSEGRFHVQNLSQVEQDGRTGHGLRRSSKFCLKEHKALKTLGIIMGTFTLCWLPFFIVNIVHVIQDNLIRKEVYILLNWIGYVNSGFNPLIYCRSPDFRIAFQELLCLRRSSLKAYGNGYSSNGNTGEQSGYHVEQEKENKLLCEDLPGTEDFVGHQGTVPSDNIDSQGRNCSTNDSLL
For assay [6], the target named is AP-2 complex subunit beta (Homo sapiens) (UniProt P63010). The assay is described as follows: beta-arrestin/AP2 interaction blockers – biochemical, validation set, GST-AP2 beads, flow cytometry, pilot screen (AID 504541;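 active = inhibition above 54%, about 3 SD of non-fluorescent compounds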;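 also: AP2 carries R879A mutation and is captured from E. coli lysate; bead-bound FITC arrestin peptide fluorescence measuring arrestin peptide binding to AP2; 0% = DMSO wells and 100% = excess unlabeled arrestin peptide control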). Conditions: FITC arrestin peptide, at 10 µM, stronger effect = higher value, AP2 beta2 appendage fragment, R879A mutant.
Chain of AP-2 complex subunit beta (Homo sapiens) (P63010 whole entry, looked up, the tested form may be a part, one chain of several): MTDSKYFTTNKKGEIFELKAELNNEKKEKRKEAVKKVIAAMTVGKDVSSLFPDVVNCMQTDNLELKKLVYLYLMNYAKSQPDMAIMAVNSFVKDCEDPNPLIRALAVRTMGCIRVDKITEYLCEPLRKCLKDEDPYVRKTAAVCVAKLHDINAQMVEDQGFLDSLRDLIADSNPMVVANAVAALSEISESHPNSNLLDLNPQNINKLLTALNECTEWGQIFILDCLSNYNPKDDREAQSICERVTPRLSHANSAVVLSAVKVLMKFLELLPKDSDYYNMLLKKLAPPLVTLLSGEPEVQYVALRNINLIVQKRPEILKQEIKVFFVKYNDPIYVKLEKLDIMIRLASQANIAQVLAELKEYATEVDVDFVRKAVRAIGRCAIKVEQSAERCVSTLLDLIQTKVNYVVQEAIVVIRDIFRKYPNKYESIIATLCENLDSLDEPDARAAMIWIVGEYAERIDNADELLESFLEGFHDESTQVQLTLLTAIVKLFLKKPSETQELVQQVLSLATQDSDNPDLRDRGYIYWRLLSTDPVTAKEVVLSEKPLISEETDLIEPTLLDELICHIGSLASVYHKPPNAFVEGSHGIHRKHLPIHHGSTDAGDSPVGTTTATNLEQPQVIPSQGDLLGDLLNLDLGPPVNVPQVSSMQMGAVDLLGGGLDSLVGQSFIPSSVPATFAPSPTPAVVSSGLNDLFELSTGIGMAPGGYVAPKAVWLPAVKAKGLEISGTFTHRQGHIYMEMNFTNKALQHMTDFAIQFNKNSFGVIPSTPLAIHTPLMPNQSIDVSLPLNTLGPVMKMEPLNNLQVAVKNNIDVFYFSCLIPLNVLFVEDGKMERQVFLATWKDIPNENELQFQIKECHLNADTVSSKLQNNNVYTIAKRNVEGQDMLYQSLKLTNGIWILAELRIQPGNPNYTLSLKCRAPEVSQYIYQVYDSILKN
Assay [7] is described as follows: cytosolic pH regulators acting via V-ATPase – S. cerevisiae, pHLuorin, HTS validation (AID 504600; in the data active = response above about 15%;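 also: plate controls were DMSO for no effect and reference compound for full effect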). Conditions: V-ATPase proton transport, at 10 µM, stronger effect = higher value.
The test system of assay [8] is anti-desmoglein-3 scFv antibody binding to human DSG3. The assay is described as follows: blockers of pathogenic pemphigus antibody–desmoglein-3 binding – biochemical, validation compound set, bead-based, flow cytometry, pilot screen (AID 588368;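 active = binding below the plate cutoff, the plate median minus 3 SD, with a reading above zero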;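 also: signal is the median channel fluorescence of bead-bound GFP antibody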). As to conditions: Protein G beads, DSG3-Fc, scFv-GFP binding, at 10 µM, stronger effect = lower value.
Assay [9] in a line: Nile Red efflux blockade in pump-expressing yeast – validation compound set, multiplex, phenotypic, pilot screen (AID 588506;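 active = efflux inhibition above 0.42, the validation set average plus 4 SD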;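 also: Nile Red retained in cells so higher fluorescence means more efflux inhibition; 0 = negative control wells and 1 = enniatin B 25 µM full block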). As to conditions: S. cerevisiae pump-expressing triplex, Nile Red efflux flow cytometry; at 10 µM; stronger effect = higher value; the pumps come from Candida albicans.
Assay [10] concerns the target ATP-binding cassette sub-family B member 6 (Homo sapiens) (UniProt Q9NP58). The assay can be described thus: blockers of ABCB6-driven porphyrin uptake – K562-ABCB6 cells, flow cytometry, validation set, pilot screen (AID 588550;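 active = inhibition above the screen-wide mean plus 3 SD, about 51%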;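 also: 0% = DMSO wells and 100% = benzethonium chloride 70 µM positive control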). As to conditions: K562-ABCB6 porphyrin accumulation, 1 h, at 10 µM, stronger effect = higher value.
Assay [11] is described as follows: AML differentiation inducers, ER-HoxA9 marrow cells – cell-based, GFP/MAC1 double positive, flow cytometry, validation set, primary screen (AID 588685;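 active = differentiation response of at least 50%, scaled between solvent and reference control, from cells with both markers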;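 also: compound exposure lasts four days before antibody staining and flow analysis; 0% = DMSO wells and 100% = 5 µM fulvestrant positive control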). As to conditions: stronger effect = higher value, normalized: vehicle 0, fulvestrant 100.

The source made the active and inactive calls.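 The calls were made as follows, unless noted: active = response below a set limit, under 55% cells CD8-positive and vesicle-bound, and CD8 cells' 90th-percentile brightness under 279; inactive = the rest.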

We go through 13 molecules from PubChem BioAssay.

Chain of Integrin beta-1 (Homo sapiens) + Integrin alpha-4 (Homo sapiens) (P05556 whole entry, looked up): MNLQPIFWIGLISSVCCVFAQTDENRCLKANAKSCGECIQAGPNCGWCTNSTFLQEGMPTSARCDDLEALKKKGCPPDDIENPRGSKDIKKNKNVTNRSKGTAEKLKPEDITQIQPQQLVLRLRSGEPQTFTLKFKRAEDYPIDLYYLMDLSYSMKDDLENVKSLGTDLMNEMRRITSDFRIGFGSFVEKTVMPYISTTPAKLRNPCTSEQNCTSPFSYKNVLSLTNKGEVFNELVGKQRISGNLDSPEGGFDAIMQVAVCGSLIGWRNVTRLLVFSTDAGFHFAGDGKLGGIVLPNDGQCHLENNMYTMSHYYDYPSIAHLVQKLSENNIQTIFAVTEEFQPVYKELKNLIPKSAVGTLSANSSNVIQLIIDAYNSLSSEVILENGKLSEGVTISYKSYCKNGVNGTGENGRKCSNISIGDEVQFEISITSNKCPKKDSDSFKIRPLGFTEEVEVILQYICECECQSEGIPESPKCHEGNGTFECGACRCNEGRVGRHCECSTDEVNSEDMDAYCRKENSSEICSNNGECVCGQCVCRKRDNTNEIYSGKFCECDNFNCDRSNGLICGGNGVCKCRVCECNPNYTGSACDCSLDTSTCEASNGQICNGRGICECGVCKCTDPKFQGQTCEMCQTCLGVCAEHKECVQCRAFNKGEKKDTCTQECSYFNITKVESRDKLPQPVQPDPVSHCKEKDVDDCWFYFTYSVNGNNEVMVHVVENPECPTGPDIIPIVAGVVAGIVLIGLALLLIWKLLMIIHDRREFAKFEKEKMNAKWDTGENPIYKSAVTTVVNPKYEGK
Chain of Integrin beta-1 (Homo sapiens) + Integrin alpha-4 (Homo sapiens) (P13612 whole entry, looked up): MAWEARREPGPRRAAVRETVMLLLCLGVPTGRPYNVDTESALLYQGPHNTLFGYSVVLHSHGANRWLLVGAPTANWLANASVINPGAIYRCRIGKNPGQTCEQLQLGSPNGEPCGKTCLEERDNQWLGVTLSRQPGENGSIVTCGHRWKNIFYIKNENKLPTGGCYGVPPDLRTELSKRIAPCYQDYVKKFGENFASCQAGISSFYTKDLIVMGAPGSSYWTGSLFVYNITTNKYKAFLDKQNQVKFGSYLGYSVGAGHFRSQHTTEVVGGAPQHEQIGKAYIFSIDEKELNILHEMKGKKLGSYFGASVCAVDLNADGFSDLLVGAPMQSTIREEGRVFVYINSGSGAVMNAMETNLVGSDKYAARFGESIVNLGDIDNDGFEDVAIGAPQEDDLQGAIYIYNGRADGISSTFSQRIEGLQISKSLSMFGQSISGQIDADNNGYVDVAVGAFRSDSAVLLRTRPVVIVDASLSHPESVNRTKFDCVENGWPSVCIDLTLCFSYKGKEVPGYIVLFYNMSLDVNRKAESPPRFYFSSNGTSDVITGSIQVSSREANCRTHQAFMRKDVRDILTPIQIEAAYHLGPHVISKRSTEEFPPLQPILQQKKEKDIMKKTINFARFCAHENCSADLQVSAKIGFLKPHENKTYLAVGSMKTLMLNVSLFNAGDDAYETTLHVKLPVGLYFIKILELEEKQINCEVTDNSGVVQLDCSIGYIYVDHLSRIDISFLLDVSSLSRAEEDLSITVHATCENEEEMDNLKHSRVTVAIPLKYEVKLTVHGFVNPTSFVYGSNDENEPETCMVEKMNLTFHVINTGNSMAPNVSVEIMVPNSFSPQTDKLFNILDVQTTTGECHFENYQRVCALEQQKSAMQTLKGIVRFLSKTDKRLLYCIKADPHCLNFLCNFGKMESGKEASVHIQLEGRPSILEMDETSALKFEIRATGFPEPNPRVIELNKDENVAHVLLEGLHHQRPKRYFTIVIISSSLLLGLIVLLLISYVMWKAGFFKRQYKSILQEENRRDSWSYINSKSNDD
Chain of ATP-binding cassette sub-family B member 6 (Homo sapiens) (Q9NP58 whole entry, looked up): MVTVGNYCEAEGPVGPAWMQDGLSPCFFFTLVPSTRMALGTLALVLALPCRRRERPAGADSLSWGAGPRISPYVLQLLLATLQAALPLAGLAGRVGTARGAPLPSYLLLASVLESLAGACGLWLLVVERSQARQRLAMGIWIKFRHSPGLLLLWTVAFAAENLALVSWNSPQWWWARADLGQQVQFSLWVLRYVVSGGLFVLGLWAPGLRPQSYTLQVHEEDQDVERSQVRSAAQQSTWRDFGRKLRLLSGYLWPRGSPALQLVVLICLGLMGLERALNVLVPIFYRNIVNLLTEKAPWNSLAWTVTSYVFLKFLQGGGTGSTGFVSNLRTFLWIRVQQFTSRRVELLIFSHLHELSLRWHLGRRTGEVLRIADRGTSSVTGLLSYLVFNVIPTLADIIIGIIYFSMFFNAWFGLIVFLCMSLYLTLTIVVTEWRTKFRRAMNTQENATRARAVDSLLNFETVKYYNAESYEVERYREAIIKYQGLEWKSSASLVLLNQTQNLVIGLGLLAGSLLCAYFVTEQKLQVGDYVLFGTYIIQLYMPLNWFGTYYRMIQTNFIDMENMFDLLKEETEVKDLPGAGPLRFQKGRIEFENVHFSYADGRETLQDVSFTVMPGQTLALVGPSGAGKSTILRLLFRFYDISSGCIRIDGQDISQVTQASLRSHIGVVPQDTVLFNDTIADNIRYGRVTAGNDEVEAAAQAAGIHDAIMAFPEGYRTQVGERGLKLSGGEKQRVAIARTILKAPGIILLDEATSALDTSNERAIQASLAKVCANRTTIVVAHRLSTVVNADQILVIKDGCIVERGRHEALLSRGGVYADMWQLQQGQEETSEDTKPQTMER

The inhibition is the drop in the measured response relative to a control, in per cent. In turn, `CC1(C)O[C@@H]2C[C@H]3[C@@H]4CCC5=CC(=O)C=C[C@]5(C)[C@@]4(F)[C@@H](O)C[C@]3(C)[C@]2(C(=O)CO)O1` yielded a double positive events in assay [1] of 61.2%. Also, in assay [1], the vesicle binding response was 123% (inactive). In addition, the inhibition is 0.25% (inactive) in assay [2], -3.89% (inactive) in assay [6] and 2% (inactive) in assay [10]. For the same molecule, the superoxide response (% of plate) in assay [3] is 91.8% (inactive). Moreover, the aptamer binding inhibition in assay [4] is -1% (inactive). The response is 10.2% (inactive) in [5] and -1.77% (inactive) in assay [7]. Moreover, in assay [8], the binding (% of control) was 107% (inactive). The efflux inhibition (fraction of control) in [9] was -0.22 (inactive). Moreover, the differentiation response in assay [11] is 40.8% (inactive).
`CCOCc1cc(C)[nH]c(=O)c1C#N` yielded a double positive events in assay [1] of 60.2%. In addition, the vesicle binding response in assay [1] is 225% (inactive). Besides, the inhibition is 3.67% (inactive) in assay [2], -6.13% (inactive) in assay [6] and 7% (inactive) in assay [10]. For the same molecule, in assay [3], the superoxide response (% of plate) was 98.3% (inactive). In assay [4], the aptamer binding inhibition is 2% (inactive). For the same molecule, the values for the response in assay [5] and in assay [7] were 1.78% (inactive) and 1.03% (inactive), respectively. Moreover, the binding (% of control) in [8] is 102% (inactive). Besides, the efflux inhibition (fraction of control) in [9] is -0.21 (inactive). For the same molecule, the differentiation response in assay [11] is -4% (inactive).
As for `Oc1ccc(Oc2ncc(Cl)cc2Cl)cc1`, in assay [1], the double positive events worked out at 61.9%. In addition, the vesicle binding response in assay [1] was 223% (inactive). The figures for the inhibition in assay [2], in assay [6] and in assay [10] were -3.67% (inactive), -4.55% (inactive) and 6% (inactive), respectively. The superoxide response (% of plate) in assay [3] is 73.7% (inactive). In addition, the aptamer binding inhibition in assay [4] was 2% (inactive). In addition, the response was -11% (inactive) in assay [5] and 8.39% (inactive) in [7]. In addition, the binding (% of control) in assay [8] was 107% (inactive). Also, in assay [9], the efflux inhibition (fraction of control) is 0.12 (inactive). In assay [11], the differentiation response is -12.9% (inactive).
Molecule `C#CCN(C)Cc1ccccc1` gave a double positive events in assay [1] of 66.2%. Moreover, the vesicle binding response in assay [1] is 248% (inactive). For the same molecule, the inhibition in [2] is -2.82% (inactive); in assay [6], -10.1% (inactive); in assay [10] it was 2% (inactive). For the same molecule, the superoxide response (% of plate) in assay [3] was 102% (inactive). The aptamer binding inhibition in assay [4] was 2% (inactive). In addition, the figures for the response in [5] and in assay [7] were -26.9% (inactive) and -1.24% (inactive), respectively. The binding (% of control) in assay [8] is 99.9% (inactive). Further, the efflux inhibition (fraction of control) in assay [9] was -0.04 (inactive). The differentiation response in assay [11] is -8.93% (inactive).
In turn, `COc1cc(C(=O)OCCCN(C)C)cc(OC)c1OC` registered a double positive events in [1] of 60.1%. The vesicle binding response in [1] was 180% (inactive). Further, the inhibition was 21.9% (inactive) in assay [2], 4.79% (inactive) in assay [6] and -1% (inactive) in assay [10]. For the same molecule, the superoxide response (% of plate) in [3] is 93.6% (inactive). For the same molecule, the aptamer binding inhibition in assay [4] is -2% (inactive). The response was -28.8% (inactive) in [5] and 1.07% (inactive) in [7]. Besides, the binding (% of control) in assay [8] was 108% (inactive). The efflux inhibition (fraction of control) in assay [9] was -0.09 (inactive). In addition, the differentiation response in assay [11] was -4.99% (inactive).
As to `Cc1csc(-c2coc3cc(O)cc(C)c3c2=O)n1`, the double positive events in assay [1] is 63.8%. Besides, the vesicle binding response in [1] was 138% (inactive). For the same molecule, the inhibition in assay [2] is 2.3% (inactive); in [6], 13.4% (inactive); in assay [10] it was 17% (inactive). For the same molecule, the superoxide response (% of plate) in assay [3] was 119% (inactive). Besides, the aptamer binding inhibition in assay [4] is 2% (inactive). For the same molecule, the response in assay [5] was 0.13% (inactive); in assay [7] it was -4.09% (inactive). Further, in assay [8], the binding (% of control) was 97.4% (inactive). For the same molecule, in assay [9], the efflux inhibition (fraction of control) is -0.03 (inactive). The differentiation response in assay [11] is 2.4% (inactive).
The molecule `COc1cc2c(cc1OC)C1(CCCCC1)CN(C)C2` came in with a double positive events in [1] of 57.3%. In assay [1], the vesicle binding response was 258% (inactive). In addition, the inhibition in [2] is 16% (inactive); in assay [6] it was 4.18% (inactive); in assay [10] it was -22% (inactive). Moreover, the superoxide response (% of plate) in [3] is 103% (inactive). In assay [4], the aptamer binding inhibition was 5% (inactive). The response in assay [5] is 5.44% (inactive); in assay [7], 1.68% (inactive). In assay [8], the binding (% of control) is 89% (inactive). Moreover, the efflux inhibition (fraction of control) in assay [9] is 0.12 (inactive). Also, the differentiation response in assay [11] is 4% (inactive).
`CC(C)Cc1nc(NCCN2CCOCC2)c(C#N)c2c1COC(C)(C)C2`: the double positive events in [1] is 61.1%. Moreover, the vesicle binding response in [1] is 159% (inactive). Moreover, the values for the inhibition in assay [2], in assay [6] and in assay [10] were 7.4% (inactive), -18.1% (inactive) and -5% (inactive), respectively. In addition, the superoxide response (% of plate) in assay [3] is 93.4% (inactive). Further, the aptamer binding inhibition in assay [4] is -1% (inactive). The figures for the response in assay [5] and in [7] were -20.4% (inactive) and 3.4% (inactive), respectively. In addition, in assay [8], the binding (% of control) was 104% (inactive). Further, the efflux inhibition (fraction of control) in assay [9] was 0.08 (inactive). Also, the differentiation response in assay [11] was -15.8% (inactive).
`CC(=O)O[C@H]1CC[C@H]2[C@@H]3CCc4cc(O)ccc4[C@H]3CC[C@]12C` showed a double positive events in [1] of 58.2%. For the same molecule, in assay [1], the vesicle binding response is 234% (inactive). Besides, the figures for the inhibition in [2], in assay [6] and in assay [10] were 15.9% (inactive), 6.38% (inactive) and 5% (inactive), respectively. In addition, the superoxide response (% of plate) in [3] is 80.4% (inactive). For the same molecule, the aptamer binding inhibition in assay [4] is 1% (inactive). The response in assay [5] is -33% (inactive); in [7], 2.35% (inactive). Besides, the binding (% of control) in assay [8] is 101% (inactive). Moreover, the efflux inhibition (fraction of control) in [9] is 0.21 (inactive). In addition, the differentiation response in assay [11] was -1.05% (inactive).
Take `O=c1[nH]c(Cc2ccccc2)nc2c1oc1ccccc12`: in assay [1], the double positive events stood at 58.4%. For the same molecule, the vesicle binding response in [1] is 200% (inactive). Also, the inhibition in [2] was -7.25% (inactive); in assay [6] it was -7.86% (inactive); in assay [10], 4% (inactive). Besides, in assay [3], the superoxide response (% of plate) was 94% (inactive). Further, the aptamer binding inhibition in [4] is 12% (inactive). Further, the response in [5] is 0.02% (inactive); in [7], -2.08% (inactive). For the same molecule, the binding (% of control) in assay [8] was 97% (inactive). In addition, the efflux inhibition (fraction of control) in assay [9] was -0.17 (inactive). Besides, in assay [11], the differentiation response was -4% (inactive).
The molecule `CN1CCN(C2=Nc3cc(Cl)ccc3Nc3ccccc32)CC1` registered a double positive events in assay [1] of 61.7%. The vesicle binding response in assay [1] is 222% (inactive). Besides, the inhibition in assay [2] was 31.2% (inactive); in assay [6], 9.21% (inactive); in [10], -2% (inactive). The superoxide response (% of plate) in assay [3] is 84.7% (inactive). Further, in assay [4], the aptamer binding inhibition is -4% (inactive). The response in assay [5] was -25% (inactive); in assay [7] it was 6.59% (inactive). Besides, the binding (% of control) in assay [8] is 102% (inactive). Besides, the efflux inhibition (fraction of control) in assay [9] is 0.04 (inactive). Besides, the differentiation response in assay [11] is -5.97% (inactive).
With `COc1ccc(CN(CCC(c2ccc(F)cc2)C2CCOC(C)(C)C2)C(=O)c2ccco2)cc1` (stereo not given), the double positive events in assay [1] worked out at 59.4%. Also, the vesicle binding response in [1] is 144% (inactive). In addition, the values for the inhibition in assay [2], in [6] and in [10] were -8.62% (inactive), -11.3% (inactive) and 3% (inactive), respectively. For the same molecule, the superoxide response (% of plate) in assay [3] is 104% (inactive). The aptamer binding inhibition in [4] is 5% (inactive). In addition, the response in [5] is 22.1% (inactive); in assay [7], 1.03% (inactive). Also, the binding (% of control) in [8] is 101% (inactive). The efflux inhibition (fraction of control) in assay [9] is 0.12 (inactive). Besides, in assay [11], the differentiation response is -13.6% (inactive).
With `O=C(CCNNC(=O)c1ccncc1)NCc1ccccc1`, the double positive events in assay [1] was 66.8%. The vesicle binding response in assay [1] is 184% (inactive). Also, the inhibition in [2] is 18.4% (inactive); in [6], 26.4% (inactive); in assay [10], 5% (inactive). The superoxide response (% of plate) in assay [3] was 101% (inactive). Besides, in assay [4], the aptamer binding inhibition was -1% (inactive). Besides, in assay [7], the response is 1.75% (inactive). The binding (% of control) in assay [8] was 99% (inactive). Besides, in [9], the efflux inhibition (fraction of control) is 0.48 (active). Further, in assay [11], the differentiation response is -24.4% (inactive).
